Among the data in PubChem BioAssay (NCI) are growth values, retold here.

Test systems include NCI-H23 lung; NCI-H226 lung; NCI-H322M lung; HOP-62 NSCLC; NCI-H460 lung; HOP-92 NSCLC; NCI-H522 lung; A549/ATCC NSCLC; 786-0 renal; COLO 205 colon; DU-145 prostate; K-562 leukemia; MALME-3M melanoma; MDA-MB-231 breast; RXF 393 renal; SF-268 CNS; SF-295 CNS; SF-539 CNS; UACC-257 melanoma; M14 melanoma.
What all share (test): NCI-60 one-dose screen, 48 h (100 = growth as untreated, 0 = no growth, -100 = all killed)
What all share (conditions): 10 µM unless noted

The panel holds about 83,000 compounds, 20% with a hit somewhere; the sample as a whole holds those more often.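 Assay: single dose, 48 h. Readout: percent growth (0 = no net growth; negative = cell death). Active: <10.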 Unmarked numbers belong to inactive results. Activity calls are given as the source filed them.

With `C=C1CC[C@@H]2[C@](C)(COC(C)=O)[C@H](OC(C)=O)CC[C@@]2(C)[C@@H]1CC(Nc1ccc(S(=O)(=O)Nc2nccc(C)n2)cc1)C1=CCOC1=O` (stereo not given in full), the growth with NCI-H23 lung is 48.4%; with NCI-H226 lung it was -12.1% (active); in the experiment on NCI-H322M lung it was 64.8%; in the experiment on HOP-62 NSCLC, 156%; in the experiment with NCI-H460 lung, 46.9%; in the experiment on HOP-92 NSCLC it was 71.6%. Besides, the growth was -50.6% (active) in the experiment on NCI-H522 lung; 63.4% in the experiment on A549/ATCC NSCLC; 32.5% in the experiment on 786-0 renal; 9.64% (active) in the experiment with COLO 205 colon; 38.5% in the experiment with DU-145 prostate; 3.62% (active) in the experiment with K-562 leukemia. In addition, the growth in the experiment on MALME-3M melanoma is -0.704% (active); in the experiment on MDA-MB-231 breast, 13.3%; in the experiment with RXF 393 renal it was -38.3% (active); in the experiment with SF-268 CNS, 43.2%; in the experiment on SF-295 CNS, 78.6%; in the experiment on SF-539 CNS, -62.7% (active). Also, the growth with UACC-257 melanoma is 48.5%; with M14 melanoma it was 11.2%.
On to `CNc1nc2ncc(-c3c(C)noc3C)cc2n1Cc1ccccc1`, for which the growth with NCI-H23 lung was 55.5%; with NCI-H226 lung it was 56.6%; in the experiment on NCI-H322M lung, 67.1%; in the experiment with HOP-62 NSCLC, 41.4%; in the experiment with NCI-H460 lung, 64.9%; in the experiment with HOP-92 NSCLC it was 7.09% (active). Further, the growth in the experiment with NCI-H522 lung was 57.1%; with A549/ATCC NSCLC it was 54.4%; in the experiment with 786-0 renal, 43.3%; in the experiment with COLO 205 colon, 29.8%; in the experiment with DU-145 prostate, 79.4%; in the experiment with K-562 leukemia, 49.3%. For the same compound, the growth in the experiment with MALME-3M melanoma was 45.4%; with MDA-MB-231 breast, 50.3%; with RXF 393 renal it was 54.1%; in the experiment with SF-268 CNS it was 80.7%; in the experiment on SF-295 CNS, 57.4%; in the experiment with SF-539 CNS it was 41%. Further, the growth in the experiment on UACC-257 melanoma is 42.3%; in the experiment with M14 melanoma, 31.5%.
For the compound `COc1ccc(CNc2c3ccccc3nc3ccccc23)cc1OC`, the growth with NCI-H23 lung was 15.1%; in the experiment on NCI-H226 lung it was 27.9%; in the experiment with NCI-H322M lung, 29.8%; in the experiment with HOP-62 NSCLC, 34.5%; with NCI-H460 lung, 6.17% (active); in the experiment with HOP-92 NSCLC, -9.67% (active). For the same compound, the growth was 18.2% in the experiment with NCI-H522 lung; 16.3% in the experiment with A549/ATCC NSCLC; 25.4% in the experiment on 786-0 renal; 5.3% (active) with COLO 205 colon; 24.7% in the experiment with DU-145 prostate; 8.81% (active) in the experiment with K-562 leukemia. Further, the growth is 7.92% (active) with MALME-3M melanoma; 19.4% in the experiment with MDA-MB-231 breast; 3.58% (active) in the experiment on RXF 393 renal; 39.6% in the experiment with SF-268 CNS; 18.1% in the experiment on SF-295 CNS; 15.4% in the experiment on SF-539 CNS. Further, the growth in the experiment on UACC-257 melanoma is 22.1%; in the experiment with M14 melanoma it was 17.7%.
Take `CCOC(=O)CC1C(CNC(=O)NC)OC(n2cnc3c(NC(=O)Nc4ccccc4)ncnc32)C1O[Si](C)(C)C(C)(C)C` (stereo not given): the growth in the experiment with NCI-H23 lung is 91.7%; in the experiment with NCI-H226 lung, 75.9%; with NCI-H322M lung, 90.5%; in the experiment with HOP-62 NSCLC, 78.9%; in the experiment with NCI-H460 lung, 47.6%; in the experiment on HOP-92 NSCLC, 63.1%. Also, the growth in the experiment on NCI-H522 lung is 80.2%; in the experiment with A549/ATCC NSCLC it was 22.4%; in the experiment with 786-0 renal, 76.1%; in the experiment with COLO 205 colon, 43%; with DU-145 prostate, 63.3%; with K-562 leukemia, 58.7%. Further, the growth in the experiment on MALME-3M melanoma is 55.3%; in the experiment on MDA-MB-231 breast it was 50.8%; in the experiment on RXF 393 renal it was -45.2% (active); in the experiment with SF-268 CNS, 58.6%; with SF-295 CNS it was 16%; with SF-539 CNS, 52.6%. Further, the values for the growth with UACC-257 melanoma and in the experiment on M14 melanoma were 87.5% and 67.3%, respectively.
Regarding `C=CCNc1nc(O)c(/C=C2\C=Nc3ncccc32)s1`, the growth in the experiment on NCI-H23 lung was 6.83% (active); in the experiment with NCI-H226 lung, 10.7%; in the experiment on NCI-H322M lung it was 10.2%; in the experiment with HOP-62 NSCLC it was -10.8% (active); in the experiment on NCI-H460 lung, 2.18% (active); in the experiment with HOP-92 NSCLC it was -1.86% (active). The growth in the experiment with NCI-H522 lung is -5.27% (active); in the experiment on A549/ATCC NSCLC, 13.2%; with 786-0 renal it was 4.4% (active); with COLO 205 colon, -20.1% (active); in the experiment on DU-145 prostate, 12.7%; with K-562 leukemia, 42.1%. For the same compound, the growth in the experiment on MALME-3M melanoma is 40.2%; in the experiment on MDA-MB-231 breast, 19.8%; with RXF 393 renal, -41.3% (active); in the experiment on SF-268 CNS, -3.26% (active); in the experiment with SF-295 CNS it was 13%; in the experiment with SF-539 CNS it was -66.2% (active). The growth with UACC-257 melanoma is 9.55% (active); in the experiment on M14 melanoma it was 24.5%.
Take `Cc1nn(-c2ccccc2)c(Oc2ccccc2)c1/C=N/NC(=O)Cn1c(=O)sc2ccccc21`: the growth in the experiment on NCI-H23 lung was 37.4%; with NCI-H226 lung it was 69.8%; in the experiment on NCI-H322M lung it was 74.9%; in the experiment with HOP-62 NSCLC, 57.4%; in the experiment with NCI-H460 lung, 55.6%; with HOP-92 NSCLC it was 50.1%. The growth was 40.6% with NCI-H522 lung; 37.5% in the experiment with A549/ATCC NSCLC; 74.5% in the experiment on 786-0 renal; 28.5% in the experiment with COLO 205 colon; 76.1% in the experiment on DU-145 prostate; 25.2% in the experiment with K-562 leukemia. For the same compound, the growth with MALME-3M melanoma is 52.7%; in the experiment with MDA-MB-231 breast, 53.6%; with RXF 393 renal it was 70.6%; with SF-268 CNS, 55%; in the experiment on SF-295 CNS it was 45.3%; in the experiment with SF-539 CNS it was 71.4%. Further, the growth was 66.1% in the experiment with UACC-257 melanoma and 56.2% in the experiment with M14 melanoma.
With `CNC(=O)c1cc(Oc2ccc3nc(NC(=O)c4cc(C(F)(F)F)cc(C(F)(F)F)c4)sc3c2)ccn1`, the growth in the experiment on NCI-H23 lung was 20.2%; in the experiment on NCI-H226 lung it was 23.3%; with NCI-H322M lung, 15.1%; with HOP-62 NSCLC it was 16.3%; in the experiment with NCI-H460 lung it was 15.7%; in the experiment with HOP-92 NSCLC it was -32.5% (active). Besides, the growth with NCI-H522 lung is -9.54% (active); with A549/ATCC NSCLC, 17.8%; in the experiment on 786-0 renal, 9.65% (active); in the experiment with COLO 205 colon, 19.1%; in the experiment on DU-145 prostate it was 27.5%; with K-562 leukemia, 13.3%. For the same compound, the growth with MALME-3M melanoma is 2.93% (active); with MDA-MB-231 breast, 8.74% (active); with RXF 393 renal, -3.77% (active); in the experiment with SF-268 CNS it was 23.6%; in the experiment with SF-295 CNS, 3.03% (active); with SF-539 CNS, 19.1%. Further, the growth with UACC-257 melanoma was 0.459% (active); with M14 melanoma, 22%.
